Experimental data taken from PubChem BioAssay (Tox21).
Results filed as inconclusive are left out. The source made the active and inactive calls. Unless noted, calls follow the shape of the full dose curve.

Columns and labels:
[1] = qHTS assay to identify small molecule antagonists of the sonic hedgehog signaling (Shh) pathway (AID 1259369); also: nearly all actives have a fitted effect of over 45% in size; also: potency is read from the fitted curve at half-maximal effect
Summary of the method: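 NIH/3T3-derived 3T3Gli1-Luc cells with stably integrated Gli1-Luc reporter were preincubated 4hr at 37 C, then given compounds in DMSO plus Shh conditioned medium and incubated 24hr. Firefly luciferase luminescence read after 30min reagent at room temperature.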

[2] = qHTS assay to identify small molecule agonists of the androgen receptor (AR) signaling pathway in the presence of an antagonist - cell viability counter screen (AID 1259379; active = well fitted curve in the direction sought with a large enough effect in the repeat runs; an effect the other way counts as inactive or inconclusive; also: nearly all actives have a fitted effect of over 25% in size; also: potency is read from the fitted curve at half-maximal effect)
Summary of the method: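 MDA-kb2 human breast carcinoma cells (stable MMTV-luciferase, AR/GR responsive) were seeded 3,000 cells/well, pre-incubated 5 hr at 37C without CO2, then given 3.0uM nilutamide and compounds at 15 concentrations for 16 hr. Viability was read by CellTiter-Fluor fluorescence.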

[3] = qHTS assay to identify small molecule agonists of the estrogen receptor beta (ER-beta) signaling pathway - cell viability counter screen (AID 1259380; active = well fitted curve in the direction sought with a large enough effect in the repeat runs; an effect the other way counts as inactive or inconclusive; also: nearly all actives have a fitted effect of over 30% in size; also: potency is read from the fitted curve at half-maximal effect)
Summary of the method: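 ER-beta-UAS-bla HEK293T cells in medium with 2% charcoal-stripped FBS were preincubated 6 hr at 37C, dosed with compound in DMSO for 16 hr, then after the bla read, CellTiter-Glo was added for 30 min at room temperature; luminescence recorded.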

[4] = biological target: Estrogen receptor (Homo sapiens) (UniProt P03372); test: qHTS assay to identify small molecule agonists of the estrogen receptor alpha (ER-alpha) signaling pathway in the presence of an antagonist (AID 1259383); also: top concentration of the series differs between compounds; nearly all actives have a fitted effect of over 15% in size
Summary of the method: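 VM7Luc4E2 cells (endogenous full-length ER-alpha, 4×ERE-luciferase) were precultured 5 days in phenol red-free medium with 10% charcoal-stripped FBS, given 10.0nM ICI-182,780 (final), then treated with compounds at 15 concentrations for 22hr at 37C; luminescence read with ONE-Glo.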

[5] = qHTS assay to identify small molecule agonists or antagonists of the thyroid stimulating hormone receptor (TSHR) signaling pathway - wild type cell line counter screen (AID 1259384)
Summary of the method: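 Counter screen in untransfected Hek293: compounds (15-point titration, triplicate) plus phosphodiesterase inhibitor Ro20-1724 added after 18 h plating; 30 min RT. Intracellular cAMP via competitive d2/cryptate immunoassay, 1 h incubation.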

[6] = biological target: Thyrotropin receptor (Homo sapiens) (UniProt P16473); test: qHTS assay to identify small molecule antagonists of the thyroid stimulating hormone receptor (TSHR) signaling pathway (AID 1259385); also: nearly all actives have a fitted effect of over 20% in size; also: potency is read from the fitted curve at half-maximal effect
Summary of the method: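 Antagonist mode: compound-treated TSHR-expressing HEK293 cells were stimulated with 1.5 ng/mL TSH (final) in presence of Ro20-1724 for 30 min at RT. HTRF cAMP detection after 1 h; each compound tested at 15 concentrations, triplicate.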

[7] = biological target: Estrogen receptor beta (Homo sapiens) (UniProt Q92731); test: qHTS assay to identify small molecule agonists of the estrogen receptor beta (ER-beta) signaling pathway (AID 1259377; active = well fitted activation curve with a large enough effect in the signal ratio in the repeat runs, not every such curve was filed as active; the % refers to the signal ratio)
Summary of the method: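 Beta-lactamase reporter readout: fluorescence of LiveBLAzer B/G FRET substrate after 2 h at room temperature, following 16 h compound treatment of ER-beta-UAS-bla HEK293T cells at 37C in 2% charcoal-stripped FBS medium.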

[8] = biological target: Estrogen receptor beta (Homo sapiens) (UniProt Q92731); test: qHTS assay to identify small molecule antagonists of the estrogen receptor beta (ER-beta) signaling pathway (AID 1259378; active = well fitted inhibition curve with a large enough effect in the signal ratio in the repeat runs, not every such curve was filed as active; the % refers to the signal ratio)
Summary of the method: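 Antagonist mode: compounds added to beta-lactamase reporter HEK293T ER-beta-UAS cells stimulated with E2 (1nM final), 16 hr at 37C. LiveBLAzer B/G FRET substrate, 2 hours room temperature, fluorescence read-out.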

[9] = qHTS assay to identify small molecule antagonists of the estrogen receptor beta (ER-beta) signaling pathway - cell viability counter screen (AID 1259382; active = well fitted curve in the direction sought with a large enough effect in the repeat runs; an effect the other way counts as inactive or inconclusive; also: nearly all actives have a fitted effect of over 55% in size; also: potency is read from the fitted curve at half-maximal effect)
Summary of the method: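 ER-beta-UAS-bla HEK293T cells (2,000/well, 2% charcoal-stripped FBS) were pre-incubated 6 hr at 37C, then given compound plus 1nM final 17-beta-estradiol for 16 hr. Viability was read in the same wells by CellTiter-Glo luminescence after 30 min at room temperature.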

[10] = biological target: Androgen receptor (Homo sapiens) (UniProt P10275); test: qHTS assay to identify small molecule agonists of the androgen receptor (AR) signaling pathway in the presence of an antagonist (AID 1259381); also: nearly all actives have a fitted effect of over 15% in size
Summary of the method: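 MDA-kb2 human breast carcinoma cells carrying an MMTV-luciferase reporter (AR- and GR-responsive) were treated with compounds at 15 concentrations plus 3.0uM final nilutamide for 16hr at 37C without CO2; luminescence was read after ONE-Glo addition.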

Measured: Potency

Sequence of Estrogen receptor beta (Homo sapiens) (Q92731 whole entry, looked up): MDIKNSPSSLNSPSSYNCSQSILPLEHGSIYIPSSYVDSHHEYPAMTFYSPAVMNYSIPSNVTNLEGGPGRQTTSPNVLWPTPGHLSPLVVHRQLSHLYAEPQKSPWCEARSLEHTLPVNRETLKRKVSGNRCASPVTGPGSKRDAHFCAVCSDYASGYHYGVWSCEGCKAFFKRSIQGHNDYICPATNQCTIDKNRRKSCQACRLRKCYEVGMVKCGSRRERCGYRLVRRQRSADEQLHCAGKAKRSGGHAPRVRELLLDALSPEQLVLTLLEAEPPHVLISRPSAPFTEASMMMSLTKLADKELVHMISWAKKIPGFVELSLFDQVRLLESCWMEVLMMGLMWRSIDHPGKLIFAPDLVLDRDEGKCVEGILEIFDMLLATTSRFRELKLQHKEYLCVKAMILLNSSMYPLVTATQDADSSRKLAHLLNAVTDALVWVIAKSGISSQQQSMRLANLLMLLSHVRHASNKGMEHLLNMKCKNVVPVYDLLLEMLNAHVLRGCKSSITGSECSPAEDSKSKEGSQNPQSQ
Sequence of Androgen receptor (Homo sapiens) (P10275 whole entry, looked up): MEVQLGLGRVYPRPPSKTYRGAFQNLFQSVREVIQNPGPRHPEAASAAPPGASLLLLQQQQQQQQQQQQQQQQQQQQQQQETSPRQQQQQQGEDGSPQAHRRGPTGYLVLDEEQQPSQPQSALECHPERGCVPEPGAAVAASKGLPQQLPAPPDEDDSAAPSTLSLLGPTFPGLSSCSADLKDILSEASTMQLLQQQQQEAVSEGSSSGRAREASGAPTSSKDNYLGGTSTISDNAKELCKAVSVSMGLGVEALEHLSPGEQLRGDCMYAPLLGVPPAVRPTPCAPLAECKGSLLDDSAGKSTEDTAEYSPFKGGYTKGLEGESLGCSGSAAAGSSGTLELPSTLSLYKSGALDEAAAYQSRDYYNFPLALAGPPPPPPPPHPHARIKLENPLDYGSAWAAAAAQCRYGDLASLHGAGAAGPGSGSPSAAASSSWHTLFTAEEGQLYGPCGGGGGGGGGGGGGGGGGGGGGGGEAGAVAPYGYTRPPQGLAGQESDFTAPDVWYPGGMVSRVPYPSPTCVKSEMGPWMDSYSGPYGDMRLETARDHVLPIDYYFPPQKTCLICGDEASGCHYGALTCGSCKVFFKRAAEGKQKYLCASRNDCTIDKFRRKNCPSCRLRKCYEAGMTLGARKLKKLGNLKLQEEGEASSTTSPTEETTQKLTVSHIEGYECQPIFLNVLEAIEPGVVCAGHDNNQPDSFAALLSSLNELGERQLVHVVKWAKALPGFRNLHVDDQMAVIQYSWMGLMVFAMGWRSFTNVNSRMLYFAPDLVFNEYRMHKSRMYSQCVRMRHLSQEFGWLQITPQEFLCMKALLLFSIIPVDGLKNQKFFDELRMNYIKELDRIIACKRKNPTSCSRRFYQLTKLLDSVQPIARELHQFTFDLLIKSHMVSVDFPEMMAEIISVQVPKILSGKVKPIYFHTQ
Sequence of Thyrotropin receptor (Homo sapiens) (P16473 whole entry, looked up): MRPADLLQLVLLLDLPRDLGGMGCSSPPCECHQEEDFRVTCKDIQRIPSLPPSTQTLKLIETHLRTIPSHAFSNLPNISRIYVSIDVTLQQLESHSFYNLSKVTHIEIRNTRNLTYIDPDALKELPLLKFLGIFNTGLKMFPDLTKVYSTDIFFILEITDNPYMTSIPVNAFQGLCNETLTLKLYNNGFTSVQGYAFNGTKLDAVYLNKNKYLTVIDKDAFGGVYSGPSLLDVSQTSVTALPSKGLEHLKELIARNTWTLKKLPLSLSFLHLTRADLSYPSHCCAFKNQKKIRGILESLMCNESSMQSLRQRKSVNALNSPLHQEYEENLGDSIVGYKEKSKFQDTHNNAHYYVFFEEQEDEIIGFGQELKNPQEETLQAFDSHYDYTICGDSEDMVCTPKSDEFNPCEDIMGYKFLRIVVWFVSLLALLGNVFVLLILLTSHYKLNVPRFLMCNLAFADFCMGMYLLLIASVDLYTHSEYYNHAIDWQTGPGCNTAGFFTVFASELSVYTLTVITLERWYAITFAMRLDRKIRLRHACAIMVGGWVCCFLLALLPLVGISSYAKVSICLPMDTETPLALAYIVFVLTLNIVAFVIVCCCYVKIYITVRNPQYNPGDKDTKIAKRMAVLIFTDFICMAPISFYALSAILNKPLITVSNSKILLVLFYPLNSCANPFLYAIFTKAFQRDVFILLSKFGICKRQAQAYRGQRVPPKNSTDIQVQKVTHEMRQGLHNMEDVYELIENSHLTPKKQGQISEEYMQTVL
Sequence of Estrogen receptor (Homo sapiens) (P03372 whole entry, looked up): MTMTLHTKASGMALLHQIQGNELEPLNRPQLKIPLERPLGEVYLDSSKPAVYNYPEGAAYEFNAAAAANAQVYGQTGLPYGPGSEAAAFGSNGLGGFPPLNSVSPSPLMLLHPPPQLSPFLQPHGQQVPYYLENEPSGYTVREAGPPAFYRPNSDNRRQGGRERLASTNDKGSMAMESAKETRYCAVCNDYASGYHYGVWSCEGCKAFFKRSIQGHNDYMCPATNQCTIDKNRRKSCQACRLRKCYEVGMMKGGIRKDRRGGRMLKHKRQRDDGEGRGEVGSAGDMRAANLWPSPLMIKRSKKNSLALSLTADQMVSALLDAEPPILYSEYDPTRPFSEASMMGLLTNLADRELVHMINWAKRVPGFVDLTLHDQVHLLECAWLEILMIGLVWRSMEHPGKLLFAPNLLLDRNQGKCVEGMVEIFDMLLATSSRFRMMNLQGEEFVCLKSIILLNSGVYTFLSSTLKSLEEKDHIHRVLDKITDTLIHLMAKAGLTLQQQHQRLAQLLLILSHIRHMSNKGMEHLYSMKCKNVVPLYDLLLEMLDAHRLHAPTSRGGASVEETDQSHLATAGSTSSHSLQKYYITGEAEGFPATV

CCN(CC)c1ccc2c(-c3ccccc3C(=O)O)c3ccc(=[N+](CC)CC)cc-3oc2c1
active: [1] 34.4 µM | [2] 9.69 µM | [3] 8.63 µM
inactive: [4]

Cc1oc2c(NC(=O)c3c(Cl)cccc3Cl)cccc2c1C(C)(C)O
inactive: [4] | [5] | [6]
active: [1] 8.63 µM | [2] 21.7 µM | [3] 30.6 µM

O=C(Nc1ccc(S(=O)(=O)N2CCOCC2)cc1)c1cc(Cl)ccc1NS(=O)(=O)c1ccc(Cl)s1
inactive: [2] | [4] | [5] | [6]
active: [1] 26.6 µM

O=P(O)(OCc1ccccc1)OCc1ccccc1
not listed: [1] | [3] | [10]
inactive: all other assays above

CO[C@@H]1[C@H](OC(=O)/C=C/C=C/C=C/C=C/C(=O)O)CC[C@]2(CO2)[C@H]1[C@@]1(C)O[C@@H]1CC=C(C)C
inactive: [7] | [8] | [9] | [4] | [5] | [6]

CC(=O)c1ccc2c(c1)N(CCCN(C)C)c1ccccc1S2
inactive: [1] | [2] | [4] | [5] | [6]

CCCCCCOC(=O)NC(=N)c1ccc(NCc2nc3cc(C(=O)N(CCC(=O)OCC)c4ccccn4)ccc3n2C)cc1
active: [1] 1.19 µM | [3] 11.9 µM | [9] 11.9 µM | [6] 29.8 µM
inactive: [4] | [5]

O=C(O)CC(=O)C(=O)O
inactive: [2] | [5] | [6]
active: [1] 54.6 µM

CCC(CC)Nc1ccc(C)c(C)c1
inactive: [7] | [8] | [2] | [3] | [9] | [4]

CN1CCC(N(Cc2cccs2)c2ccccc2)CC1
not listed: [1] | [3] | [10]
inactive: all other assays above

CC1(c2ccccc2)OC(C(=O)O)=CC1=O (stereo not given)
inactive: [7] | [8] | [2] | [9] | [5] | [6]

CC(C)OC(=O)C(C)N(C(=O)c1ccccc1)c1ccc(F)c(Cl)c1 (stereo not given)
inactive: [7] | [2] | [9]

Cc1cccc(C)c1OCC(=O)N[C@@H](Cc1ccccc1)[C@@H](O)C[C@H](Cc1ccccc1)NC(=O)[C@H](C(C)C)N1CCCNC1=O
inactive: [10] | [4] | [5] | [6]
active: [1] 29.8 µM | [3] 23.7 µM | [9] 23.7 µM

OCCN1CCN(CCCN2c3ccccc3C=Cc3ccccc32)CC1
active: [3] 5.31 µM
inactive: [7] | [2] | [4] | [5] | [6]

C[N+]1(CC2COC(c3ccccc3)(C3CCCCC3)O2)CCCCC1 (stereo not given)
not listed: [1] | [2] | [10]
inactive: all other assays above

CN1C[C@H]2c3ccccc3Oc3ccc(Cl)cc3[C@@H]2C1
not listed: [1] | [3] | [10]
inactive: all other assays above

CN(C)CCCN1c2ccccc2Sc2ccccc21
active: [1] 11.9 µM | [9] 26.6 µM

C=C1C(=C/C=C2\CCC[C@]3(C)[C@@H]([C@H](C)/C=C/[C@@H](O)C4CC4)CC[C@@H]23)C[C@@H](O)C[C@@H]1O
inactive: [10] | [4] | [5] | [6]
active: [1] 0.0007 µM | [3] 26.6 µM

COc1cc2nc(N3CCN(C(=O)C4COc5ccccc5O4)CC3)nc(N)c2cc1OC (stereo not given)
inactive: [7] | [2] | [3] | [5]

Cc1ccc(N=Nc2c(O)c(C(=O)O)cc3ccccc23)c(S(=O)(=O)O)c1
active: [2] 23.6 µM
inactive: [7] | [8] | [9] | [5] | [6]

O=C(O)C1(C(=O)Nc2ccc(Cl)cc2Cl)CC1
active: [3] 15.4 µM
inactive: [1] | [10] | [4] | [5] | [6]

Cc1cc(N)c2cc(NC(=O)Nc3ccc4nc(C)cc(N)c4c3)ccc2n1
inactive: [7] | [8] | [2] | [3] | [10] | [9]

CCOc1ccc(N)c([N+](=O)[O-])c1
inactive: [1] | [3] | [4] | [5] | [6]

CCCn1cnc2c1c(=O)n(CCCCC(C)=O)c(=O)n2C
not listed: [1] | [6]
inactive: all other assays above

CCOC(=O)COC(=O)c1cc(Oc2ccc(C(F)(F)F)cc2Cl)ccc1[N+](=O)[O-]
not listed: [1] | [4] | [9]
inactive: all other assays above

Cc1ccccc1S(=O)(=O)O
not listed: [1] | [4] | [10]
inactive: all other assays above

COC(=O)C1=C(C)NC(COC(N)=O)=C(C(=O)OC(C)C)C1c1cccc(Cl)c1Cl (stereo not given)
not listed: [1] | [3]
inactive: all other assays above

CCC(Cl)CCC(Cl)C(Cl)CC(Cl)C(Cl)C(Cl)CCl (stereo not given)
inactive: [7] | [8] | [2] | [3] | [5] | [6]

Nc1ccc([N+](=O)[O-])c(C(F)(F)F)c1
not listed: [1] | [10]
inactive: all other assays above

O=C1OC(CN2CCOCC2)CN1/N=C/c1ccc([N+](=O)[O-])o1 (stereo not given)
not listed: [1] | [2] | [9]
inactive: all other assays above

CC1=CCCC(C)(C)C12CCC(C)O2 (stereo not given)
not listed: [1] | [4] | [10]
inactive: all other assays above
